Measured values from PubChem BioAssay (NCI).
Compounds without any hit were thinned out: in the full panel of roughly 83,000, 20% have a hit.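 The test compound was applied at a single concentration to cells in 96-well plates for 48 hours, and percent growth was recorded.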 A number with no mark means an inactive call. Activity calls are given as the source filed them. Rule for the calls: active = growth percent below 10; inactive = the rest.

Columns and labels:
Test in all cases: NCI-60 one-dose screen, 48 h (100 = growth as untreated, 0 = no growth, -100 = all killed)
Settings in all cases: 10 µM unless noted
[1] = test system: DU-145 prostate
[2] = test system: K-562 leukemia
[3] = test system: MALME-3M melanoma
[4] = test system: MDA-MB-231 breast
[5] = test system: RXF 393 renal
[6] = test system: SF-268 CNS
[7] = test system: SF-539 CNS
[8] = test system: UACC-257 melanoma
[9] = test system: M14 melanoma

SMILES | growth [1] | growth [2] | growth [3] | growth [4] | growth [5] | growth [6] | growth [7] | growth [8] | growth [9]
OC(c1cc(-c2ccc(C(F)(F)F)cc2)nc(-c2ccc(C(F)(F)F)cc2)c1)C1CCCCN1 (stereo not given) | -94.9% (active) | -73.6% (active) | -64.7% (active) | -71% (active) | -86% (active) | -83.9% (active) | -77.3% (active) | -76% (active) | -80.1% (active)
O=C(/C=C/c1ccccc1)C(Br)C(Br)c1ccccc1 (stereo not given) | -21.3% (active) | 1.4% (active) | -54.3% (active) | 27.7% | -79.9% (active) | 13.9% | -33.1% (active) | 22.8% | 17.2%
O=c1[nH]c2ccccc2n2cc3cccnc3c12 | 87.5% | 47.2% | 116% | 65.7% | 80.8% | 79.3% | 75.5% | 97.1% | 84.1%
CN1CCN(Cc2ccc(NC(=O)c3cncc(C#Cc4ncc5ccccn45)c3)cc2C(F)(F)F)CC1 | -4.29% (active) | 3.35% (active) | -21.4% (active) | 15.4% | -10.1% (active) | 15.4% | -79.6% (active) | 7.63% (active) | 5.5% (active)
COC(=O)C(CCC(=O)CCl)N1C(=O)c2ccccc2C1=O (stereo not given) | 87.6% | 28.6% | 42.2% | 84.6% | 25.8% | 56.5% | 64.9% | 69.7% | 39.9%
COc1ccc(C2C=C(c3ccc(Cl)cc3)N=C3SC=CN32)cc1 (stereo not given) | 129% | 104% | 108% | 112% | 122% | 119% | 104% | 108% | 109%
C=CCn1c(SCC(=O)Nc2ccc(C(=O)/C=C/c3ccccc3)cc2)nnc1-c1ccc(OC)c(OC)c1 | 89.6% | 47.5% | 105% | 77.1% | 85.7% | 86% | 92.1% | 79.9% | 73.6%
CC1=C(C(=O)Nc2ccc(F)cc2)C(c2ccc(Cl)cc2)C2=C(CC(C)(C)CC2=O)N1 (stereo not given) | 105% | 74% | 160% | 82% | 96.4% | 86.3% | 94% | 95.3% | 98.5%
CCc1oc2ccccc2c1C(=O)c1cc(I)c(O)c(I)c1 | 77.8% | 25% | 53% | 54.7% | 45.3% | 53.1% | 44% | 70.7% | 16.2%
C#CC[C@@H]1C[C@]2(C)[C@H]3CC=C4[C@H]5[C@@H](C)[C@H](C)CC[C@]5(C(=O)NCCCCCCCCN)CC[C@@]4(C)[C@]3(C)CC[C@H]2C(C)(C)[C@H]1OC(C)=O | 41.8% | -23.4% (active) | 66% | 56% | 70.4% | 92.9% | 83.8% | 100% | 29.3%
COc1cc(NC(C)CCCN)c2ncccc2c1Oc1ccc(Cl)cc1 (stereo not given) | 74.8% | 52.2% | 88.1% | 42.4% | 79.5% | 77.5% | 81.2% | 88.5% | 74.4%
CC(CN1CCN(CCOCCO)CC1)CN1c2ccccc2Sc2ccc(Cl)cc21 (stereo not given) | 70.3% | 6.64% (active) | 45.1% | 29.9% | 56.8% | 63.8% | 79.2% | -3.9% (active) | 5.98% (active)
OC(c1cc2cc(Cl)ccc2c2cc(C(F)(F)F)ccc12)C1CCCCN1 (stereo not given) | -95.8% (active) | -76.8% (active) | -61.9% (active) | -68% (active) | -95.4% (active) | -90.1% (active) | -80.5% (active) | -84% (active) | -72% (active)
C/C(=N\NC(=S)Nc1ccccc1)c1ccccn1 | 57.5% | 23.6% | 31.3% | 30.8% | 12.2% | 43.3% | 19.6% | 17.6% | 24.1%
C#CC[C@@H]1C[C@]2(C)[C@H]3CC[C@@H]4[C@H]5C(C(=C)C)CC[C@]5(C(=O)NCCN(CCN)CCN)CC[C@@]4(C)[C@]3(C)CC[C@H]2C(C)(C)[C@H]1OC(C)=O (stereo not given in full) | 95.1% | 2.56% (active) | 85.7% | 33% | -66.1% (active) | 87.6% | 95.2% | 109% | 91.3%
CSC(=S)N/N=C(\C)c1ccccn1 | 16.1% | 8.85% (active) | -3.24% (active) | 33.9% | 0.311% (active) | 17.3% | 1.81% (active) | 7.4% (active) | 1.91% (active)
CCCCCCCCCCCCCCCCS(=O)(=O)Nc1cc(C(=O)NN)cc(C(=O)NN)c1 | 81% | 33.9% | 85.4% | 58.2% | 94.3% | 43.4% | 63.7% | 107% | 88%
COc1cc(C)cc2oc3oc(=O)c(-c4csc(-c5cc6ccccc6oc5=O)n4)cc3c(=O)c12 | 113% | 112% | 105% | 99.5% | 102% | 105% | 99.3% | 115% | 104%
CCCCNCC(O)c1cc2c(Cl)cc(Cl)cc2c2cc(C(F)(F)F)ccc12 (stereo not given) | -98% (active) | -69.1% (active) | -60.8% (active) | -74.8% (active) | -94.7% (active) | -80.5% (active) | -81.7% (active) | -72.4% (active) | -86.5% (active)
Nc1n[nH]c2ccc([C@@H]3Nc4c(F)cc5[nH]ncc5c4[C@H]4C5CCC(C5)[C@@H]34)cc12 (stereo not given in full) | 3.59% (active) | 13.9% | 32.7% | 4.87% (active) | -0.647% (active) | 36.1% | -39% (active) | 62.1% | 9.46% (active)
COc1cccc(NC(=O)[C@H](C(C)C)n2c(=O)[nH]c3ccccc3c2=O)c1 | 107% | 90.4% | 104% | 107% | 109% | 111% | 102% | 96.5% | 107%
CC(C)N1CCN(c2ccncc2S(=O)(=O)N2CCN(C)CC2)CC1 | 110% | 98% | 113% | 101% | 107% | 107% | 99.8% | 102% | 99.5%
COc1ccc(/C=C/C(=O)c2ccc(NC(=O)CSc3nnc(-c4ccc(OC)cc4)n3-c3ccccc3)cc2)cc1 | 104% | 78.1% | 96.8% | 90.9% | 108% | 101% | 100% | 91.9% | 92.7%
O=C(CN1CCN(c2ccccc2)CC1)N1CCN(c2nnc(-c3ccc(Cl)cc3)c(-c3ccc(Cl)cc3)n2)CC1 | 76% | 22.4% | 126% | 76.4% | 49.9% | 65.2% | 60.2% | 61.6% | 69.5%
COc1ccc(NC(=O)C2c3ccccc3C(=O)N(CC(C)C)C2c2cccs2)cc1 (stereo not given) | 98.9% | 88.8% | 113% | 92.1% | 79.2% | 95.1% | 98.9% | 97.2% | 106%
COc1ccc(-c2nc(-c3cc(OC)cc(OC)c3)[nH]c2-c2ccc(OC)cc2)cc1 | 78.5% | 16.3% | 70.9% | 58.7% | 54.5% | 88.6% | 80.5% | 62.9% | 49.7%
C=CCn1c(SCC(=O)Nc2ccc(/C(C)=N\O)cc2)nnc1-c1cc(-c2ccc(Cl)cc2)nc2ccccc12 | 48.5% | 13.4% | 71.7% | 35% | 47% | 38.2% | 15.8% | 47.9% | 20.4%
Cc1ccc(N=CNN=C(N)N)cc1 | 113% | 87.8% | 114% | 118% | 110% | 105% | 94.8% | 97.4% | 103%
Clc1ncnc2scc(C3COc4ccccc4O3)c12 (stereo not given) | 76.8% | 69.8% | 58.7% | 98.3% | 99.6% | 101% | 94.1% | 93.2% | 88.4%
CCn1c(CN2CCN(Cc3ccccc3)CC2)nc2cc(NC(=O)c3cccs3)ccc21 | -57.7% (active) | -27.5% (active) | -72.8% (active) | -90.6% (active) | -92.4% (active) | -88.3% (active) | -69.8% (active) | -80.1% (active) | -64.6% (active)
